Test results: the supplement of paper PMC12067093, “Discovery and optimisation of a covalent ligand for TRIM25 and its application to targeted protein ubiquitination” (Chemical Science, 2025)
About 21,000 targets were measured; listed, in parts, are those with the largest changes and a random draw of the rest.

Compound: CC1Cc2ccccc2N1C(=O)C1CCCN(C1)C(=O)CCl (mixture of isomers) [TRIM25 ligand 11 (diastereomer mixture)]
Test: probe-labelled cysteine peptide fold change vs DMSO (competition) (log2 fold change); higher = less target engagement (more negative = stronger competition)
Conditions: THP-1, incubation time: 4 h
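Also: competitive chemoproteomic profiling in live THP-1 cells with an iodoacetamide desthiobiotin (IA-DTB) probe, comparing probe-labelled peptide intensities in compound-treated cells against DMSO-treated controls.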

Chain of UniProt Q9H4A3 (Q9H4A3 whole entry, looked up): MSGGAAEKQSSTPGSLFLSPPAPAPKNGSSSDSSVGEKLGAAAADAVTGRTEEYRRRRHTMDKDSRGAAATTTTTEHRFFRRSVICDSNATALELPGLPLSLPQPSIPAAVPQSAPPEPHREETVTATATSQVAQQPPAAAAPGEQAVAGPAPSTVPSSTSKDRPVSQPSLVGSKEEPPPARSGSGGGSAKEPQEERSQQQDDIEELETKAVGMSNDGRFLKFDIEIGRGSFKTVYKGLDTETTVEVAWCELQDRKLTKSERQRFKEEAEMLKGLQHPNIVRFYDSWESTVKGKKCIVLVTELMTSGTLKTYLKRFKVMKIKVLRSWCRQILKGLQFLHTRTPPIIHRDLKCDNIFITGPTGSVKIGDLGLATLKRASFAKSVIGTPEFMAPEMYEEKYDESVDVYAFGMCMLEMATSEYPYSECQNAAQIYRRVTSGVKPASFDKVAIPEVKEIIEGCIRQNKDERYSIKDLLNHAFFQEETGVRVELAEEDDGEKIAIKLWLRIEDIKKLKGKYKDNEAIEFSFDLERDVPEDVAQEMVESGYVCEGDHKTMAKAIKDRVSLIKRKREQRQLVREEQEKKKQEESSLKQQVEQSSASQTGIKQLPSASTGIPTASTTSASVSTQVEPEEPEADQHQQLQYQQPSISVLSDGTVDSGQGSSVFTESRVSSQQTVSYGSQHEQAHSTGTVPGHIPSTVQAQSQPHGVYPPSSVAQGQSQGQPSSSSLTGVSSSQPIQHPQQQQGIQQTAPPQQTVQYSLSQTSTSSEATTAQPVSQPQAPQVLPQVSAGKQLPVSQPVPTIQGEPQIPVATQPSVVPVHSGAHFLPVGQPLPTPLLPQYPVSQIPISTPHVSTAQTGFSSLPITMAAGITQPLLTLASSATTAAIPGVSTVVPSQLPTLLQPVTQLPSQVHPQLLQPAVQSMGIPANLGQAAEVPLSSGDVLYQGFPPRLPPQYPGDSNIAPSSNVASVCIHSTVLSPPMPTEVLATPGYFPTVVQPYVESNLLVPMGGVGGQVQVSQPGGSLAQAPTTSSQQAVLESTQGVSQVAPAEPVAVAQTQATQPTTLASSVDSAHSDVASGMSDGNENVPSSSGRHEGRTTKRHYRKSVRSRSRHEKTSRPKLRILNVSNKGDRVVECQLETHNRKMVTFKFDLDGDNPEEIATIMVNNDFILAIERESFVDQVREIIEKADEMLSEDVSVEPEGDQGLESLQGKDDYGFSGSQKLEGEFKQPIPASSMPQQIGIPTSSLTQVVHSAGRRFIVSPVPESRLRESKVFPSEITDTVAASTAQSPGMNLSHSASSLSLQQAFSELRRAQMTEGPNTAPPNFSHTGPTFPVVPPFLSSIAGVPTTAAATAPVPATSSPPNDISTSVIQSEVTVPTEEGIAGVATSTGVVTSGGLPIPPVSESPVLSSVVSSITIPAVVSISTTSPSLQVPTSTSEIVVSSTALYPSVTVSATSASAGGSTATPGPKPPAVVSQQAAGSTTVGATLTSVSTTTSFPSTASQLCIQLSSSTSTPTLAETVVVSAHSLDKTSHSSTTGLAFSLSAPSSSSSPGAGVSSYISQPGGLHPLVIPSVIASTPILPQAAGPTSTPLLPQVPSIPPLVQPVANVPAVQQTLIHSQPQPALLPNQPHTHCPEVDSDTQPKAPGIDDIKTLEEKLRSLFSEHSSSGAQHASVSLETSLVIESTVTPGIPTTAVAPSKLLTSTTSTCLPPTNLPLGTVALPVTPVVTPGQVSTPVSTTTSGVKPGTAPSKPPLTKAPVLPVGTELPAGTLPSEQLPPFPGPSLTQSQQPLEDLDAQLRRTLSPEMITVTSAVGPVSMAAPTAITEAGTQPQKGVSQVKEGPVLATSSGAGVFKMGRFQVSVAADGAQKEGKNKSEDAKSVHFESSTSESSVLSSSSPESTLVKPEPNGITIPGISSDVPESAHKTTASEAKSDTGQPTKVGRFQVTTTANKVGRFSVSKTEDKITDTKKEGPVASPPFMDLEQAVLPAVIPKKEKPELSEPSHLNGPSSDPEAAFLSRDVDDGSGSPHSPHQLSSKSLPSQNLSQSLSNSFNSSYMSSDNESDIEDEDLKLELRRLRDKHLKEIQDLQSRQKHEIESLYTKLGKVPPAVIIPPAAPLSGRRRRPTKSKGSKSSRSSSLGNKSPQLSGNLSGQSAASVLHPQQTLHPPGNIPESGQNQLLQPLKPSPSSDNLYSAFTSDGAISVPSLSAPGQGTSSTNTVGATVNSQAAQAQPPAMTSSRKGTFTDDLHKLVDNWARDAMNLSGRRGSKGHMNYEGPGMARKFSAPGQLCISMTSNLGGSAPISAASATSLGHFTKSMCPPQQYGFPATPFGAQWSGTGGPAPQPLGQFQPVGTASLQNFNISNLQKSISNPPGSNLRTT
Chain of UniProt Q8IWV8 (Q8IWV8 whole entry, looked up): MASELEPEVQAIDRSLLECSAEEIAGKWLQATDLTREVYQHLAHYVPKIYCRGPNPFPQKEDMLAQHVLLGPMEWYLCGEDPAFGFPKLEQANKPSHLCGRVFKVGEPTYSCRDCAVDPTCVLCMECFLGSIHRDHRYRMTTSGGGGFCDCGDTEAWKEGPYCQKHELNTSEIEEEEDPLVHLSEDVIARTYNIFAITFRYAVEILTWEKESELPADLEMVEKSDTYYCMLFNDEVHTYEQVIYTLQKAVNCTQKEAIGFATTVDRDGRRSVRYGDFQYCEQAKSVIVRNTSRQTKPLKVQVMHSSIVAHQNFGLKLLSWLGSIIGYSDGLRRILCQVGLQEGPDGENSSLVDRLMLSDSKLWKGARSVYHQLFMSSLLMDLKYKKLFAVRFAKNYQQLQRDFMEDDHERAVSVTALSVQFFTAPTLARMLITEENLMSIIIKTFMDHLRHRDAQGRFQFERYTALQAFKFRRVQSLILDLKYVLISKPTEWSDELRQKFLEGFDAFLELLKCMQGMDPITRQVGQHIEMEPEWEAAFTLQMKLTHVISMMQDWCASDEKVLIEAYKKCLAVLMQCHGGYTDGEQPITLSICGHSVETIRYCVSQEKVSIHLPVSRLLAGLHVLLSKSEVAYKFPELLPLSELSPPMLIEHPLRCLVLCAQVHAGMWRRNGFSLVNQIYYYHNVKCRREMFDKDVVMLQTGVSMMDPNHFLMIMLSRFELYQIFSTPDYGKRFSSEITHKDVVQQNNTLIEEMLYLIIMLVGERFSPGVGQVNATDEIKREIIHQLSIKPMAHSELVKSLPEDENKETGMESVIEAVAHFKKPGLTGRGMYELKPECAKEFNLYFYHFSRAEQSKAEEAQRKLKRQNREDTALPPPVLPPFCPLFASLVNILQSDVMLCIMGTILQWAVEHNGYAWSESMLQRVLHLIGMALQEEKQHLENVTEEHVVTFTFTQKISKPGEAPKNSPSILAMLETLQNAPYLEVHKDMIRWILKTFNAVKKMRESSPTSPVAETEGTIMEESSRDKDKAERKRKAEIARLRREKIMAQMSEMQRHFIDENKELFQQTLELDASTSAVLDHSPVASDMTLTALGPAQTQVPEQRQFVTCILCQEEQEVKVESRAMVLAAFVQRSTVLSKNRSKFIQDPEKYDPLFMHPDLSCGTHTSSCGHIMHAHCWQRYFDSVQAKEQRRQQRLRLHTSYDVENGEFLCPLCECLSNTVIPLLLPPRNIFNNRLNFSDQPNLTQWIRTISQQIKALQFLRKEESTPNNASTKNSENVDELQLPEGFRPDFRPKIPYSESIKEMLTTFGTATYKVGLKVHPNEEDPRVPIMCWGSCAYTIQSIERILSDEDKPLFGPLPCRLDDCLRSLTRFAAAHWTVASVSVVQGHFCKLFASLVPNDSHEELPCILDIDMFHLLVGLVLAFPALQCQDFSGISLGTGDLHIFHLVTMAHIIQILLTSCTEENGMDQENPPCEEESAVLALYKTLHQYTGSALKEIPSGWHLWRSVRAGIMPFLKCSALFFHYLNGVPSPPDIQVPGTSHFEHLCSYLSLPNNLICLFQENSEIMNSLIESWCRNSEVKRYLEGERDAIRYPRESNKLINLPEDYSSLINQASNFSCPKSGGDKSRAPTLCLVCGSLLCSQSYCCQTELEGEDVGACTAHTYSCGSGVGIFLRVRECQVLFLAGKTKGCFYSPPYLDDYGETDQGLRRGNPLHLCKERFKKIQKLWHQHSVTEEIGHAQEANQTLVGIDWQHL
Chain of UniProt Q6PKC3 (Q6PKC3 whole entry, looked up): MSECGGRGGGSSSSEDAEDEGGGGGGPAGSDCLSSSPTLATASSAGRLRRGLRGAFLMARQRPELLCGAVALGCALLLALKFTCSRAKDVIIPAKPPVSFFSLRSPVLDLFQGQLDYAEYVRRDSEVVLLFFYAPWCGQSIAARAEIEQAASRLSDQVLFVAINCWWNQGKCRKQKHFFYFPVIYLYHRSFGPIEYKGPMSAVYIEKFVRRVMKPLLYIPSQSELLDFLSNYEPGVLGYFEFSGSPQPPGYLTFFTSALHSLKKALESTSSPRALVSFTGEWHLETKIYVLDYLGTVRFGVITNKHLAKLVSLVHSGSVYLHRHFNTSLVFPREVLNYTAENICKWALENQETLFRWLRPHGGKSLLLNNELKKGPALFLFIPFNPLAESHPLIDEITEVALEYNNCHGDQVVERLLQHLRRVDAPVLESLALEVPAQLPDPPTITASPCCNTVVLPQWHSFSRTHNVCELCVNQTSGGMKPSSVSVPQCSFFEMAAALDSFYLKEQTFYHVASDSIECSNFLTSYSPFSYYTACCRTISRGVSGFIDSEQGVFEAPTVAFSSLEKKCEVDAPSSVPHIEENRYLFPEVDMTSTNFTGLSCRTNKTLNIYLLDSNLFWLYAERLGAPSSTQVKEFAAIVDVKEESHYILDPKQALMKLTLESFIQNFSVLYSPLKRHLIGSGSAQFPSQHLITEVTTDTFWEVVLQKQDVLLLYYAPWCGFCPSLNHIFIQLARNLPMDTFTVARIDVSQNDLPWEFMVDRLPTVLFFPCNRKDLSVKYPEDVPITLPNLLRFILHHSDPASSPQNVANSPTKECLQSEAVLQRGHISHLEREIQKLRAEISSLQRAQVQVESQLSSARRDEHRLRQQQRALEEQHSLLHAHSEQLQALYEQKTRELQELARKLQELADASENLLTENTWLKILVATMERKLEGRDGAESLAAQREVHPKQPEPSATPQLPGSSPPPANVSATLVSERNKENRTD

Target | probe-labelled cysteine peptide fold change (10 µM) | probe-labelled cysteine peptide fold change (50 µM)
VCP_P55072_174_VVETDPSPYCIVAPDTVIHCEGEPIKR (UniProt P55072) | 0.0996 | -0.0884
UBA1_P22314_234_DNPGVVTCLDEAR (UniProt P22314) | 0.0251 | -0.108
VAT1L_Q9HCJ6_253+255_ISAEGVDIVLDCLCGDNTGK (UniProt Q9HCJ6) | 0.196 | -0.072
TXNRD1_Q16881_625_QLDSTIGIHPVCAEVFTTLSVTK (UniProt Q16881) | 0.301 | 0.194
TXNDC11_Q6PKC3_815_ECLQSEAVLQR (UniProt Q6PKC3) | -0.111 | -0.159
WDR44_Q5JSH3_642_ECLCCFQHIDFVTAIAFHPR (UniProt Q5JSH3) | 0.143 | 0.281
UNC13D_Q70J99_255_CREDQWYPLEPR (UniProt Q70J99) | -0.0799 | -0.0552
UBR2_Q8IWV8_1332_VHPNEEDPRVPIMCWGSCAYTIQSIER (UniProt Q8IWV8) | -0.326 | -0.616
WDR91_A4D1P6_246_LGDSELAMVCSQR (UniProt A4D1P6) | -0.0616 | -0.273
WNK1_Q9H4A3_1135_VVECQLETHNR (UniProt Q9H4A3) | 0.0982 | 0.156
TTC27_Q6P3X3_374_NNPVHTLTEVELLAFTSCLLSQPK (UniProt Q6P3X3) | 0.253 | 0.421
USP6_P35125_1036_AQAEPINLDSCLR (UniProt P35125) | -0.111 | -0.0406
TXNRD2_Q9NNW7_279_GCAPSR (UniProt Q9NNW7) | 0.829 | 0.386
VPS45_Q9NRW7_359_NLLEVSEVEQELACQNDHSSALQNIK (UniProt Q9NRW7) | 0.273 | -0.0913
